# Experimental data taken from the supplement of paper PMC10127200.
# Where a name gives a salt, the structure may show the parent alone.
# System: DU145
# Assay: Euclidean distance of Cell Painting phenotypic profile (signed KS, 77 features) to DMSO centroid (dimensionless distance); 5 or 10 uM (library dependent); higher = stronger phenotypic change vs DMSO (phenoactivity)
# Conditions: 48 h
# How it was run: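 Five cancer lines and a healthy fibroblast line received library compounds at 10 or 5 uM (library-dependent, 0.1% DMSO final) for 48 h. Stained cells were imaged confocally at 20X (9 fields/well). Harmony extracted 77 features, each scored as a signed Kolmogorov-Smirnov statistic against same-plate vehicle wells. Profiles were plate-position corrected, correlation-weighted and replicate-averaged at the top dose. Phenoactivity is the Euclidean distance from each profile to the median vehicle profile.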
row,SMILES,Euclidean distance
1,COc1cc(Nc2ncc(F)c(Nc3ccc4c(n3)N(COP(=O)(O)O)C(=O)C(C)(C)O4)n2)cc(OC)c1OC [R788 (Fostamatinib) Disodium],2.15
2,CO[C@H]1C[C@@H]2CC[C@@H](C)[C@@](O)(O2)C(=O)C(=O)N2CCCC[C@H]2C(=O)O[C@H]([C@H](C)C[C@@H]2CC[C@H](n3cnnn3)[C@H](OC)C2)CC(=O)[C@H](C)/C=C(\C)[C@@H](O)[C@@H](OC)C(=O)[C@H](C)C[C@H](C)/C=C/C=C/C=C/1C [Zotarolimus(ABT-578)],1.38
3,CO[C@@H](C(=O)N1Cc2[nH]nc(NC(=O)c3ccc(N4CCN(C)CC4)cc3)c2C1)c1ccccc1,1.66
4,CCCCS(=O)(=O)N[C@@H](Cc1ccc(OCCCCC2CCNCC2)cc1)C(=O)O [Tirofiban Hydrochloride],1.77
5,CCOC(=O)c1ccc(N)cc1 [Benzocaine hydrochloride],0.563
6,CSc1nc2cc(Cl)c(Oc3cccc(Cl)c3Cl)cc2[nH]1 [Triclabendazole],1.65
7,CN[C@@H]1[C@H](O)[C@H](NC)[C@H]2O[C@@]3(O)C(=O)C[C@@H](C)O[C@H]3O[C@@H]2[C@H]1O [Spectinomycin 2HCl],0.979
8,CC(C)/N=c1\cc2n(-c3ccc(Cl)cc3)c3ccccc3nc-2cc1Nc1ccc(Cl)cc1 [Clofazimine],0.808
9,COc1ccc(CNC(=O)Nc2ncc([N+](=O)[O-])s2)cc1,0.841
10,NC(=O)N/N=C/c1ccc([N+](=O)[O-])o1 [Nitrofural],1.62
11,CC(=O)NS(=O)(=O)c1ccc(N)cc1 [Sulfacetamide sodium salt hydrate],0.872
12,CC(=O)NS(=O)(=O)c1ccc(N)cc1 [Sulfacetamide],1.45
13,CCC[C@@H]1C[C@@H](C(=O)N[C@@H]([C@H]2O[C@H](SC)[C@H](O)[C@@H](O)[C@H]2O)[C@H](C)Cl)N(C)C1 [Clindamycin HCl],0.99
14,Cc1cc(NS(=O)(=O)c2ccc(N)cc2)nc(C)n1 [sulfaisodimidine],0.503
15,CO[C@H]1/C=C/O[C@@]2(C)Oc3c(C)c(O)c4c(c3C2=O)C2=NC3(CCN(CC(C)C)CC3)NC2=C(NC(=O)/C(C)=C\C=C\[C@H](C)[C@H](O)[C@@H](C)[C@@H](O)[C@@H](C)[C@H](OC(C)=O)[C@@H]1C)C4=O [Rifabutin],1.51
16,NS(=O)(=O)c1cc(Cl)c(Cl)c(S(N)(=O)=O)c1 [Dichlorphenamide],0.774
